According to PubChem BioAssay:
Values joined by “and” are separate entries in the source; they are usually repeats but may differ in a detail not shown here. Equal values may be shown once. Active and inactive are the calls of the source.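 Rule for the calls, unless noted: active = normalized viability below 100% at a tested concentration; inactive = the rest.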

Experiments:
[1] = liver-stage malaria parasite growth inhibition, primary screen, cell-based, HepG2, luciferase luminescence, HepG2 viability (AID 624349; in the data active = parasite load remaining mostly below about 12%, no sharp cut-off; inactive = mostly above about 10%;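 note: 100% = mean of DMSO negative control wells on the same plate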); conditions: P. berghei liver stage in HepG2, luciferase luminescence, concentration not given here; parasite load remaining: stronger effect = lower value; viability: measured here: HepG2 viability without parasites
[2] = tested on: Aerobactin synthetase IucA (Klebsiella pneumoniae); test: IucA aerobactin synthetase inhibitors, biochemical, Tocris library, absorbance (AID 1345561; call rule not given here;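 note: 100% = enzyme without compound and 0% = no enzyme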); conditions: purified IucA enzyme assay, absorbance (OD) read-out; stronger effect = lower value;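 tested at 8 µM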
[3] = sensitizers of A549 cells to miR-34 induction, primary screen, imaging, A549 dox-inducible miR-34, nuclei and caspase counts (AID 1347080;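 active = compounds whose cell count with miR-34 switched on is under 0.7 times the count with it off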); conditions: A549 miR-34 inducible, Hoechst nuclei count, 48 h
[4] = survival rescue of mitochondrial mutant cells in low glucose, primary screen, MELAS cybrids, Rieske KO mouse fibroblasts, CellTiter-Glo (AID 1508586;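 active = mean z-score across replicates of 1.96 or higher in either the MELAS or the Rieske mutant cell line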;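 note: z relative to plate mean and SD of compound and empty wells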)
[5] = ovarian cancer cell viability with rucaparib, profiling panel, oncology-focused library, rucaparib conditional (AID 1508598); conditions: patient-derived ovarian cancer cells, CellTiter-Glo viability, 144 h, stronger effect = lower value
[6] = viability rescue of complex I mutant cybrids, primary screen, cell-based, galactose medium, ATP luminescence (AID 1645843;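 active = z-score of at least 1.8 in each of two replicates, scored against plate mean and spread of sample wells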;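 note: positive z means more ATP and so rescue of galactose-driven cybrid death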); conditions: complex I mutant cybrid cells, 72 h, stronger effect = higher value
[7] = polyglutamine-triggered caspase-3 activation inhibitors, cell-based (AID 1583); conditions: polyglutamine-induced caspase-3 activation, cell assay; stronger effect = higher value;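 tested at 10 µM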
[8] = modifiers of HSF1 nuclear foci, imaging, Selleck Cancer Library (AID 1347162; in the data active = plate-normalised HSF1 focus index below about 0.46); conditions: human cells, at 10 µM; SSMD: measured here: HSF1 foci SSMD mean; cell count: measured here: cell number; plate-normalised HSF1 focus index: stronger effect = lower value
[9] = LFS_MB_P medulloblastoma growth inhibition, cell-based, chromothripsis tumors, cisplatin or BGB combos (AID 1671449; in the data active = inhibition above about 80%;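 note: cells exposed for 96 hours; 0% = vehicle DMSO and 100% = killing by high DMSO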); conditions: LFS_MB_P medulloblastoma cells
[10] = HDN33 neuroblastoma growth inhibition, cell-based, chromothripsis tumors, cisplatin or BGB combos (AID 1671450; in the data active = inhibition above about 80%;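 note: cells exposed to compound for four days; 0% = vehicle DMSO and 100% = cell killing by high DMSO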); conditions: HDN33 neuroblastoma cells, stronger effect = higher value
[11] = ICB984 medulloblastoma cell growth inhibition, synergistic combos for chromothripsis tumors, cisplatin or BGB combos (AID 1671451; call rule not given here;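 note: cells exposed for 96 hours before readout; 0% = vehicle DMSO and 100% = killing by high DMSO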); conditions: ICB984 medulloblastoma cells, drug combinations, stronger effect = higher value
[12] = HTB85 osteosarcoma cell growth inhibition, synergistic combos for chromothripsis tumors, BGB or cisplatin IC20 combos (AID 1671453; in the data active = inhibition above about 80%;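 note: cells exposed for 96 hours before readout; 0% = vehicle DMSO and 100% = high DMSO killing control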); conditions: HTB85 osteosarcoma cells, drug combinations, stronger effect = higher value
[13] = stronger effect = lower value, cell number ratio, induced over uninduced
[14] = measured here: relative caspase fold change +Dox/-Dox
[15] = measured here: total cells with miR-34 induction, stronger effect = lower value
[16] = measured here: total cells without miR-34 induction
[17] = MELAS cybrid survival, CellTiter-Glo 48 h, stronger effect = higher value
[18] = Rieske KO mouse fibroblast survival, CellTiter-Glo 72 h

## CN(C)CCCn1cc(C2=C(c3c[nH]c4ccccc34)C(=O)NC2=O)c2ccccc21
[1]
  parasite load remaining: 40.8% (inactive)
  viability: 101%
[2]
  remaining activity: 99.8% (inactive)
[3]; [13]
  fold change: 1.07 (inactive) and 1 (inactive) and 1.3 (inactive)
[3]; [14]
  fold change: 0.742 and 0.718 and 1.02
[3]; [15]
  cell count: 1180 and 5040 and 4700
[3]; [16]
  cell count: 1100 and 5040 and 3620
[4]; [17]
  z-score: -0.455 (inactive)
[4]; [18]
  z-score: -0.16
[5]; at 0.000305 µM, OCI-C5x cells, with rucaparib 10 µM, 100% = cells with rucaparib alone
  viability: 111% (inactive)
[5]; at 0.000305 µM, OCI-C5x cells, without rucaparib
  viability: 113% (inactive)
[5]; at 0.000305 µM, OCI-P5x cells, with rucaparib 20 µM, 100% = cells with rucaparib alone
  viability: 94.2% (active)
[5]; at 0.000305 µM, OCI-P5x cells, without rucaparib
  viability: 96.8% (active)
[5]; at 0.00122 µM, OCI-C5x cells, with rucaparib 10 µM, 100% = cells with rucaparib alone
  viability: 124% (inactive)
[5]; at 0.00122 µM, OCI-C5x cells, without rucaparib
  viability: 118% (inactive)
[5]; at 0.00122 µM, OCI-P5x cells, with rucaparib 20 µM, 100% = cells with rucaparib alone
  viability: 102% (inactive)
[5]; at 0.00122 µM, OCI-P5x cells, without rucaparib
  viability: 96% (active)
[5]; at 0.00488 µM, OCI-C5x cells, with rucaparib 10 µM, 100% = cells with rucaparib alone
  viability: 118% (inactive)
[5]; at 0.00488 µM, OCI-C5x cells, without rucaparib
  viability: 118% (inactive)
[5]; at 0.00488 µM, OCI-P5x cells, with rucaparib 20 µM, 100% = cells with rucaparib alone
  viability: 104% (inactive)
[5]; at 0.00488 µM, OCI-P5x cells, without rucaparib
  viability: 101% (inactive)
[5]; at 0.0195 µM, OCI-C5x cells, with rucaparib 10 µM, 100% = cells with rucaparib alone
  viability: 118% (inactive)
[5]; at 0.0195 µM, OCI-C5x cells, without rucaparib
  viability: 108% (inactive)
[5]; at 0.0195 µM, OCI-P5x cells, with rucaparib 20 µM, 100% = cells with rucaparib alone
  viability: 103% (inactive)
[5]; at 0.0195 µM, OCI-P5x cells, without rucaparib
  viability: 105% (inactive)
[5]; at 0.0781 µM, OCI-C5x cells, with rucaparib 10 µM, 100% = cells with rucaparib alone
  viability: 113% (inactive)
[5]; at 0.0781 µM, OCI-C5x cells, without rucaparib
  viability: 120% (inactive)
[5]; at 0.0781 µM, OCI-P5x cells, with rucaparib 20 µM, 100% = cells with rucaparib alone
  viability: 101% (inactive)
[5]; at 0.0781 µM, OCI-P5x cells, without rucaparib
  viability: 105% (inactive)
[5]; at 0.313 µM, OCI-C5x cells, with rucaparib 10 µM, 100% = cells with rucaparib alone
  viability: 120% (inactive)
[5]; at 0.313 µM, OCI-C5x cells, without rucaparib
  viability: 134% (inactive)
[5]; at 0.313 µM, OCI-P5x cells, with rucaparib 20 µM, 100% = cells with rucaparib alone
  viability: 108% (inactive)
[5]; at 0.313 µM, OCI-P5x cells, without rucaparib
  viability: 109% (inactive)
[5]; at 1.25 µM, OCI-C5x cells, with rucaparib 10 µM, 100% = cells with rucaparib alone
  viability: 122% (inactive)
[5]; at 1.25 µM, OCI-C5x cells, without rucaparib
  viability: 130% (inactive)
[5]; at 1.25 µM, OCI-P5x cells, with rucaparib 20 µM, 100% = cells with rucaparib alone
  viability: 116% (inactive)
[5]; at 1.25 µM, OCI-P5x cells, without rucaparib
  viability: 109% (inactive)
[5]; at 5 µM, OCI-C5x cells, with rucaparib 10 µM, 100% = cells with rucaparib alone
  viability: 109% (inactive)
[5]; at 5 µM, OCI-C5x cells, without rucaparib
  viability: 146% (inactive)
[5]; at 5 µM, OCI-P5x cells, with rucaparib 20 µM, 100% = cells with rucaparib alone
  viability: 101% (inactive)
[5]; at 5 µM, OCI-P5x cells, without rucaparib
  viability: 105% (inactive)
[6]
  z-score: -0.475 (inactive)

## Fc1cccc(/C=N/N=C/c2cccc(F)c2)c1
[2]
  remaining activity: 113% (inactive)
[3]; [13]
  fold change: 1.08 (inactive) and 0.921 (inactive)
[3]; [14]
  fold change: 1.02 and 0.755
[3]; [15]
  cell count: 11300 and 8600
[3]; [16]
  cell count: 10400 and 9330
[6]
  z-score: 0.64 (inactive) and 0.415 (inactive)

## CCN(CC)CCCCNc1ncc2cc(-c3c(Cl)cccc3Cl)c(NC(=O)NC(C)(C)C)nc2n1
[2]
  remaining activity: 131% (inactive)
[3]; [13]
  fold change: 0.841 (inactive) and 1.42 (inactive)
[3]; [14]
  fold change: 1.06 and 1.08
[3]; [15]
  cell count: 938 and 569
[3]; [16]
  cell count: 1110 and 401
[6]
  z-score: -0.7 (inactive) and -1 (inactive)

## COCc1nc2c([nH]1)c(=O)n(C)c(=O)n2CC(C)C
[2]
  remaining activity: 101% (inactive)
[3]; [13]
  fold change: 1.1 (inactive) and 0.916 (inactive) and 0.973 (inactive)
[3]; [14]
  fold change: 1 and 1.13 and 0.871
[3]; [15]
  cell count: 11000 and 5700 and 9180
[3]; [16]
  cell count: 10000 and 6220 and 9430
[6]
  z-score: 0.515 (inactive) and -0.165 (inactive)

## O=C(NCCCCCCNC(=O)ON=C1CCCCC1)ON=C1CCCCC1
[2]
  remaining activity: 126% (inactive)
[3]; [13]
  fold change: 0.722 (inactive) and 0.829 (inactive)
[3]; [14]
  fold change: 1.07 and 1.04
[3]; [15]
  cell count: 3570 and 6850
[3]; [16]
  cell count: 4940 and 8260
[6]
  z-score: -0.255 (inactive)

## Cc1cccc(C(=O)NCN2CCN(c3ccccc3C#N)CC2)c1
[2]
  remaining activity: 92.5% (inactive)
[3]; [13]
  fold change: 0.97 (inactive) and 0.957 (inactive)
[3]; [14]
  fold change: 0.725 and 1.8
[3]; [15]
  cell count: 9570 and 9300
[3]; [16]
  cell count: 9870 and 9720
[6]
  z-score: -0.125 (inactive) and 0.395 (inactive)

## NS(=O)(=O)C#Cc1ccccc1
[2]
  remaining activity: 110% (inactive)
[3]; [13]
  fold change: 1.19 (inactive) and 0.967 (inactive) and 1.13 (inactive)
[3]; [14]
  fold change: 1.2 and 0.467 and 1.12
[3]; [15]
  cell count: 3660 and 6510 and 3430
[3]; [16]
  cell count: 3080 and 6730 and 3020
[4]; [17]
  z-score: -0.62 (inactive)
[4]; [18]
  z-score: -0.117
[6]
  z-score: -1.27 (inactive) and -0.695 (inactive)

## N.N.O=C(O)C1(C(=O)O)CCC1.[Pt]
[7]
  inhibition: -4.65%
[1]
  parasite load remaining: 105% (inactive) and 45.1% (inactive)
  viability: 75.3% and 97.1%
[2]
  remaining activity: 100% (inactive)
[3]; [13]
  fold change: 0.91 (inactive) and 1.06 (inactive)
[3]; [14]
  fold change: 1.49 and 3.05
[3]; [15]
  cell count: 7500 and 6220
[3]; [16]
  cell count: 8240 and 5890
[8]
  SSMD: 2.09
  cell count: 7840
  plate-normalised HSF1 focus index: 1.08 (inactive)
[6]
  z-score: -0.15 (inactive)
[9]; at 0.5 µM, stronger effect = higher value
  inhibition: -25.8% (inactive) and -25% (inactive)
[9]; measured here: combination with BGB IC20, at 0.005 µM
  inhibition: -21.9% and -15.8%
[9]; measured here: combination with BGB IC40, at 0.005 µM
  inhibition: -33.4% and -11.2%
[9]; measured here: combination with BGB IC40, at 0.05 µM
  inhibition: -8.87% and -31.1%
[9]; measured here: combination with cisplatin, at 0.5 µM, stronger effect = higher value
  inhibition: -41.1% and -20.3%
[9]; measured here: combination with cisplatin, at 5 µM, stronger effect = higher value
  inhibition: -26.5% and -12.9%
[10]; BGB combo, at 5 µM
  inhibition: -9.54% and -0.176%
[10]; at 0.5 µM
  inhibition: -16.9% (inactive) and -34.4% (inactive)
[10]; cisplatin combo, at 5 µM
  inhibition: -4.51% and -16.2%
[10]; measured here: with BGB IC20 combination, at 0.5 µM
  inhibition: -16.3% and -33.3%
[10]; measured here: with cisplatin IC20 combination, at 0.5 µM
  inhibition: 7.01% and -41.5%
[10]; single agent, at 5 µM
  inhibition: -8.33% and -8.24%
[11]; BGB IC20 combo, at 0.005 µM
  inhibition: -23.8% and 9.43%
[11]; BGB IC40 combo, at 0.005 µM
  inhibition: -28.7% and -26%
[11]; BGB IC40 combo, at 0.05 µM
  inhibition: -33.8% and -31.4%
[11]; at 0.5 µM
  inhibition: -17.7% (inactive) and -35.2% (inactive)
[11]; cisplatin combo, at 0.05 µM
  inhibition: -33.8% and -36.1%
[11]; cisplatin combo, at 0.5 µM
  inhibition: -26.5% and -43.2%
[11]; cisplatin combo, at 5 µM
  inhibition: -41.9% and -11%
[11]; measured here: 5 uM single agent, at 5 µM
  inhibition: -8.78% and -6.62%
[12]; at 0.5 µM
  inhibition: -12.1% (inactive) and -29.4% (inactive)
[12]; measured here: with BGB IC20, at 0.5 µM
  inhibition: -30.4% and -34.9%
[12]; measured here: with BGB IC20, at 5 µM
  inhibition: 11.7% and -2.3%
[12]; measured here: with cisplatin IC20, at 0.5 µM
  inhibition: 2.42% and -41.2%
[12]; measured here: with cisplatin IC20, at 5 µM
  inhibition: 0.587% and 34.7%
[12]; single agent, at 5 µM
  inhibition: -3.92% and 13.4%
